# In PMC11062922 (Nature Chemical Biology, 2023):
# Where two headings read alike, the source gives them in different places.
# Legend:
# IKBKE = details: read-out: apparent Kd, n = 1
# NUAK1 = details: read-out: apparent Kd, n = 1
# [1] = compound concentrations:100 nM and 1000 nM (sheet 'Lestaurtinib' of Supplementary Table 1),run:Lestaurtinib_02364_R2,Plate:MR002
# [2] = compound concentrations:100 nM and 1000 nM (sheet 'Lestaurtinib' of Supplementary Table 1),run:Lestaurtinib_02364_R3,Plate:MR002
# [3] = compound concentrations:100 nM and 1000 nM (sheet 'Lestaurtinib' of Supplementary Table 1),run:Lestaurtinib_02367_R1,Plate:MR003
# [4] = compound concentrations:100 nM and 1000 nM (sheet 'Lestaurtinib' of Supplementary Table 1),run:Lestaurtinib_02381_R1,Plate:MR004
# [5] = compound concentrations:100 nM and 1000 nM (sheet 'Lestaurtinib' of Supplementary Table 1),run:Lestaurtinib_02437_R1,Plate:MR007
# [6] = compound concentrations:100 nM and 1000 nM (sheet 'Lestaurtinib' of Supplementary Table 1),run:Lestaurtinib_02437_R2,Plate:MR007
# [7] = compound concentrations:100 nM and 1000 nM (sheet 'Lestaurtinib' of Supplementary Table 1),run:Lestaurtinib_02438_R1,Plate:MR008
# [8] = compound concentrations:100 nM and 1000 nM (sheet 'Lestaurtinib' of Supplementary Table 1),run:Lestaurtinib_02438_R2,Plate:MR008
# [9] = compound concentrations:100 nM and 1000 nM (sheet 'Lestaurtinib' of Supplementary Table 1),run:Lestaurtinib_02443_R2,Plate:MR009
# [10] = compound concentrations:100 nM and 1000 nM (sheet 'Lestaurtinib' of Supplementary Table 1),run:Lestaurtinib_02482_R1,Plate:MR011
# [11] = compound concentrations:100 nM and 1000 nM (sheet 'Lestaurtinib' of Supplementary Table 1),run:Lestaurtinib_02482_R3,Plate:MR011
# [12] = compound concentrations:100 nM and 1000 nM (sheet 'Lestaurtinib' of Supplementary Table 1),run:Lestaurtinib_02487_R2,Plate:MR012
substance,measurement,setting,value
Lestaurtinib,potency estimated from few doses,"IKBKE; compound concentrations:100 nM and 1000 nM (sheet 'Lestaurtinib' of Supplementary Table 1),run:Lestaurtinib_02364_R1,Plate:MR002",769 nM
same,potency estimated from few doses,IKBKE; [1],896 nM
same,potency estimated from few doses,IKBKE; [2],647 nM
same,potency estimated from few doses,IKBKE; [3],711 nM
same,potency estimated from few doses,"IKBKE; compound concentrations:100 nM and 1000 nM (sheet 'Lestaurtinib' of Supplementary Table 1),run:Lestaurtinib_02367_R2,Plate:MR003",972 nM
same,potency estimated from few doses,IKBKE; [4],695 nM
same,potency estimated from few doses,"IKBKE; compound concentrations:100 nM and 1000 nM (sheet 'Lestaurtinib' of Supplementary Table 1),run:Lestaurtinib_02381_R2,Plate:MR004",551 nM
same,potency estimated from few doses,"IKBKE; compound concentrations:100 nM and 1000 nM (sheet 'Lestaurtinib' of Supplementary Table 1),run:Lestaurtinib_02381_R3,Plate:MR004",713 nM
same,potency estimated from few doses,"IKBKE; compound concentrations:100 nM and 1000 nM (sheet 'Lestaurtinib' of Supplementary Table 1),run:Lestaurtinib_02407_R3,Plate:MR005",883 nM
same,potency estimated from few doses,"IKBKE; compound concentrations:100 nM and 1000 nM (sheet 'Lestaurtinib' of Supplementary Table 1),run:Lestaurtinib_02422_R3,Plate:MR006",976 nM
same,potency estimated from few doses,IKBKE; [5],554 nM
same,potency estimated from few doses,IKBKE; [6],807 nM
same,potency estimated from few doses,"IKBKE; compound concentrations:100 nM and 1000 nM (sheet 'Lestaurtinib' of Supplementary Table 1),run:Lestaurtinib_02437_R3,Plate:MR007",71.2 nM
same,potency estimated from few doses,IKBKE; [7],861 nM
same,potency estimated from few doses,IKBKE; [8],834 nM
same,potency estimated from few doses,"IKBKE; compound concentrations:100 nM and 1000 nM (sheet 'Lestaurtinib' of Supplementary Table 1),run:Lestaurtinib_02443_R1,Plate:MR009",745 nM
same,potency estimated from few doses,IKBKE; [9],713 nM
same,potency estimated from few doses,IKBKE; [10],1130 nM
same,potency estimated from few doses,IKBKE; [11],627 nM
same,potency estimated from few doses,IKBKE; [12],1150 nM
same,potency estimated from few doses,"IKBKE; compound concentrations:100 nM and 1000 nM (sheet 'Lestaurtinib' of Supplementary Table 1),run:Lestaurtinib_02487_R3,Plate:MR012",756 nM
same,potency estimated from few doses,"IKBKE; compound concentrations:100 nM and 1000 nM (sheet 'Lestaurtinib' of Supplementary Table 1),run:Lestaurtinib_02496_R1,Plate:MR013",710 nM
same,potency estimated from few doses,"IKBKE; compound concentrations:100 nM and 1000 nM (sheet 'Lestaurtinib' of Supplementary Table 1),run:Lestaurtinib_02496_R2,Plate:MR013",695 nM
same,potency estimated from few doses,"IKBKE; compound concentrations:100 nM and 1000 nM (sheet 'Lestaurtinib' of Supplementary Table 1),run:Lestaurtinib_02566_R1,Plate:MR014",877 nM
same,potency estimated from few doses,"IKBKE; compound concentrations:100 nM and 1000 nM (sheet 'Lestaurtinib' of Supplementary Table 1),run:Lestaurtinib_02572_R1,Plate:MR015",756 nM
same,potency estimated from few doses,"IKBKE; compound concentrations:100 nM and 1000 nM (sheet 'Lestaurtinib' of Supplementary Table 1),run:Lestaurtinib_02572_R2,Plate:MR015",857 nM
same,potency estimated from few doses,"IKBKE; compound concentrations:100 nM and 1000 nM (sheet 'Lestaurtinib' of Supplementary Table 1),run:Lestaurtinib_02572_R3,Plate:MR015",855 nM
same,potency estimated from few doses,"IKBKE; compound concentrations:100 nM and 1000 nM (sheet 'Lestaurtinib' of Supplementary Table 1),run:Lestaurtinib_02577_R1,Plate:MR016",799 nM
same,potency estimated from few doses,"IKBKE; compound concentrations:100 nM and 1000 nM (sheet 'Lestaurtinib' of Supplementary Table 1),run:Lestaurtinib_02577_R2,Plate:MR016",785 nM
same,potency estimated from few doses,"IKBKE; compound concentrations:100 nM and 1000 nM (sheet 'Lestaurtinib' of Supplementary Table 1),run:Lestaurtinib_02577_R3,Plate:MR016",713 nM
same,potency estimated from few doses,"IKBKE; compound concentrations:100 nM and 1000 nM (sheet 'Lestaurtinib' of Supplementary Table 1),run:Lestaurtinib_02584_R2,Plate:MR017",744 nM
same,potency estimated from few doses,"IKBKE; compound concentrations:100 nM and 1000 nM (sheet 'Lestaurtinib' of Supplementary Table 1),run:Lestaurtinib_02584_R3,Plate:MR017",935 nM
same,potency estimated from few doses,"IKBKE; compound concentrations:100 nM and 1000 nM (sheet 'Lestaurtinib' of Supplementary Table 1),run:Lestaurtinib_02601_R3,Plate:MR018",796 nM
same,potency estimated from few doses,"IKBKE; compound concentrations:100 nM and 1000 nM (sheet 'Lestaurtinib' of Supplementary Table 1),run:Lestaurtinib_02606_R1,Plate:MR019",995 nM
same,potency estimated from few doses,"IKBKE; compound concentrations:100 nM and 1000 nM (sheet 'Lestaurtinib' of Supplementary Table 1),run:Lestaurtinib_02624_R2,Plate:MR020",729 nM
same,potency estimated from few doses,"IKBKE; compound concentrations:100 nM and 1000 nM (sheet 'Lestaurtinib' of Supplementary Table 1),run:Lestaurtinib_02624_R3,Plate:MR020",787 nM
same,potency estimated from few doses,"IKBKE; compound concentrations:100 nM and 1000 nM (sheet 'Lestaurtinib' of Supplementary Table 1),run:Lestaurtinib_02724_R1,Plate:MR021",731 nM
same,potency estimated from few doses,"IKBKE; compound concentrations:100 nM and 1000 nM (sheet 'Lestaurtinib' of Supplementary Table 1),run:Lestaurtinib_02724_R2,Plate:MR021",809 nM
same,potency estimated from few doses,"IKBKE; compound concentrations:100 nM and 1000 nM (sheet 'Lestaurtinib' of Supplementary Table 1),run:Lestaurtinib_02724_R3,Plate:MR021",582 nM
same,potency estimated from few doses,"IKBKE; compound concentrations:100 nM and 1000 nM (sheet 'Lestaurtinib' of Supplementary Table 1),run:Lestaurtinib_02741_R1,Plate:MR023",782 nM
same,potency estimated from few doses,"IKBKE; compound concentrations:100 nM and 1000 nM (sheet 'Lestaurtinib' of Supplementary Table 1),run:Lestaurtinib_02741_R2,Plate:MR023",810 nM
same,potency estimated from few doses,"IKBKE; compound concentrations:100 nM and 1000 nM (sheet 'Lestaurtinib' of Supplementary Table 1),run:Lestaurtinib_02741_R3,Plate:MR023",965 nM
same,potency estimated from few doses,"IKBKE; compound concentrations:100 nM and 1000 nM (sheet 'Lestaurtinib' of Supplementary Table 1),run:Lestaurtinib_02748_R1,Plate:MR024",505 nM
same,potency estimated from few doses,"IKBKE; compound concentrations:100 nM and 1000 nM (sheet 'Lestaurtinib' of Supplementary Table 1),run:Lestaurtinib_02748_R3,Plate:MR024",810 nM
same,potency estimated from few doses,"IKBKE; compound concentrations:100 nM and 1000 nM (sheet 'Lestaurtinib' of Supplementary Table 1),run:Lestaurtinib_02752_R1,Plate:MR025",783 nM
same,potency estimated from few doses,"IKBKE; compound concentrations:100 nM and 1000 nM (sheet 'Lestaurtinib' of Supplementary Table 1),run:Lestaurtinib_02752_R2,Plate:MR025",786 nM
same,potency estimated from few doses,"IKBKE; compound concentrations:100 nM and 1000 nM (sheet 'Lestaurtinib' of Supplementary Table 1),run:Lestaurtinib_02752_R3,Plate:MR025",596 nM
same,potency estimated from few doses,"IKBKE; compound concentrations:100 nM and 1000 nM (sheet 'Lestaurtinib' of Supplementary Table 1),run:Lestaurtinib_02765_R1,Plate:MR026",860 nM
same,potency estimated from few doses,"IKBKE; compound concentrations:100 nM and 1000 nM (sheet 'Lestaurtinib' of Supplementary Table 1),run:Lestaurtinib_02765_R3,Plate:MR026",731 nM
same,potency estimated from few doses,"IKBKE; compound concentrations:100 nM and 1000 nM (sheet 'Lestaurtinib' of Supplementary Table 1),run:Lestaurtinib_02768_R1,Plate:MR028",686 nM
same,potency estimated from few doses,"IKBKE; compound concentrations:100 nM and 1000 nM (sheet 'Lestaurtinib' of Supplementary Table 1),run:Lestaurtinib_02768_R2,Plate:MR028",820 nM
same,potency estimated from few doses,"IKBKE; compound concentrations:100 nM and 1000 nM (sheet 'Lestaurtinib' of Supplementary Table 1),run:Lestaurtinib_02768_R3,Plate:MR028",628 nM
same,potency estimated from few doses,"IKBKE; compound concentrations:100 nM and 1000 nM (sheet 'Lestaurtinib' of Supplementary Table 1),run:Lestaurtinib_02795_R1,Plate:MR022",874 nM
same,potency estimated from few doses,"IKBKE; compound concentrations:100 nM and 1000 nM (sheet 'Lestaurtinib' of Supplementary Table 1),run:Lestaurtinib_02795_R3,Plate:MR022",1210 nM
same,potency estimated from few doses,"IKBKE; compound concentrations:100 nM and 1000 nM (sheet 'Lestaurtinib' of Supplementary Table 1),run:Lestaurtinib_02802_R3,Plate:MR029",831 nM
same,potency estimated from few doses,"IKBKE; compound concentrations:100 nM and 1000 nM (sheet 'Lestaurtinib' of Supplementary Table 1),run:Lestaurtinib_02896_R1,Plate:MR030",749 nM
same,potency estimated from few doses,"IKBKE; compound concentrations:100 nM and 1000 nM (sheet 'Lestaurtinib' of Supplementary Table 1),run:Lestaurtinib_02896_R3,Plate:MR030",608 nM
same,potency estimated from few doses,"IKBKE; compound concentrations:100 nM and 1000 nM (sheet 'Lestaurtinib' of Supplementary Table 1),run:Lestaurtinib_03172_R2,Plate:MR031",814 nM
same,potency estimated from few doses,"IKBKE; compound concentrations:100 nM and 1000 nM (sheet 'Lestaurtinib' of Supplementary Table 1),run:Lestaurtinib_03172_R3,Plate:MR031",662 nM
same,potency estimated from few doses,"IKBKE; compound concentrations:100 nM and 1000 nM (sheet 'Lestaurtinib' of Supplementary Table 1),run:Lestaurtinib_03252_R1,Plate:MR032",804 nM
same,potency estimated from few doses,"IKBKE; compound concentrations:100 nM and 1000 nM (sheet 'Lestaurtinib' of Supplementary Table 1),run:Lestaurtinib_03260_R1,Plate:MR033",1210 nM
same,potency estimated from few doses,"IKBKE; compound concentrations:100 nM and 1000 nM (sheet 'Lestaurtinib' of Supplementary Table 1),run:Lestaurtinib_03260_R3,Plate:MR033",943 nM
same,potency estimated from few doses,"NUAK1; compound concentrations:100 nM and 1000 nM (sheet 'Lestaurtinib' of Supplementary Table 1),run:Lestaurtinib_02339_R1,Plate:MR001",94.5 nM
same,potency estimated from few doses,"NUAK1; compound concentrations:100 nM and 1000 nM (sheet 'Lestaurtinib' of Supplementary Table 1),run:Lestaurtinib_02339_R2,Plate:MR001",55.6 nM
same,potency estimated from few doses,NUAK1; [1],62.3 nM
same,potency estimated from few doses,NUAK1; [2],66.1 nM
same,potency estimated from few doses,NUAK1; [3],51.3 nM
same,potency estimated from few doses,"NUAK1; compound concentrations:100 nM and 1000 nM (sheet 'Lestaurtinib' of Supplementary Table 1),run:Lestaurtinib_02367_R3,Plate:MR003",78 nM
same,potency estimated from few doses,NUAK1; [4],85.9 nM
same,potency estimated from few doses,"NUAK1; compound concentrations:100 nM and 1000 nM (sheet 'Lestaurtinib' of Supplementary Table 1),run:Lestaurtinib_02407_R1,Plate:MR005",124 nM
same,potency estimated from few doses,"NUAK1; compound concentrations:100 nM and 1000 nM (sheet 'Lestaurtinib' of Supplementary Table 1),run:Lestaurtinib_02407_R2,Plate:MR005",200 nM
same,potency estimated from few doses,"NUAK1; compound concentrations:100 nM and 1000 nM (sheet 'Lestaurtinib' of Supplementary Table 1),run:Lestaurtinib_02422_R1,Plate:MR006",69.5 nM
same,potency estimated from few doses,NUAK1; [5],89.8 nM
same,potency estimated from few doses,NUAK1; [6],113 nM
same,potency estimated from few doses,NUAK1; [7],94.3 nM
same,potency estimated from few doses,NUAK1; [8],82.5 nM
same,potency estimated from few doses,NUAK1; [9],163 nM
same,potency estimated from few doses,"NUAK1; compound concentrations:100 nM and 1000 nM (sheet 'Lestaurtinib' of Supplementary Table 1),run:Lestaurtinib_02473_R1,Plate:MR010",93 nM
same,potency estimated from few doses,"NUAK1; compound concentrations:100 nM and 1000 nM (sheet 'Lestaurtinib' of Supplementary Table 1),run:Lestaurtinib_02473_R2,Plate:MR010",56.8 nM
same,potency estimated from few doses,NUAK1; [10],115 nM
same,potency estimated from few doses,"NUAK1; compound concentrations:100 nM and 1000 nM (sheet 'Lestaurtinib' of Supplementary Table 1),run:Lestaurtinib_02482_R2,Plate:MR011",74.4 nM
same,potency estimated from few doses,NUAK1; [11],87.3 nM
same,potency estimated from few doses,"NUAK1; compound concentrations:100 nM and 1000 nM (sheet 'Lestaurtinib' of Supplementary Table 1),run:Lestaurtinib_02487_R1,Plate:MR012",60.4 nM
same,potency estimated from few doses,NUAK1; [12],99.7 nM
